Most compounds without a hit are left out; they make up all but 21% or so of the library.
CHX counter: counter-screen for Shiga toxin inhibitors: cycloheximide protein synthesis inhibition; cell reporter, cycloheximide protein synthesis inhibition counterscreen; max response, %; 300,000 tested, 12% active; in the data active = max response mostly above about 13%, no sharp cut-off; inactive = mostly below about 14%; also: read at 38.3 µM for the half of the compounds with a filed dose; 0% is about no effect
Sm TGR inh: blocks Schistosoma mansoni thioredoxin glutathione reductase; Q962Y6; purified TGR, DTNB reduction, TNB absorbance 405 nm; Potency, µM (top dose mostly 114 µM), inactives show at the highest dose activity change, negative = inhibition, actives largely listed as inhibitors; 360,000 tested, 3% active; AID 485364; also: potency is read from the fitted curve at half-maximal effect; % is scaled to controls: 0 for no effect and ±100 for the full control effect; nearly all actives have a fitted effect of over 60% in size
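First, TGR (20 nM dispensed) and NADPH were mixed with compound. Second, a 15 min room-temperature incubation followed. Third, further NADPH and then DTNB were added to start the reaction. Finally, TNB absorbance was monitored kinetically.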
NS1 inh: blocks influenza NS1 protein function. Potency, µM (highest dose often 46.1 µM), without a hit: at the top dose activity, positive = more growth. 270,000 tested, 0.4% active. AID 2326; calls by dose curve; also: potency is read from the fitted curve at half-maximal effect; actives are rising curves; nearly all actives have a fitted effect of over 50% in size
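Compounds were scored for reversing the slow growth caused by influenza A NS1 in S. cerevisiae, measured by optical density at 600 nm. Assay medium contained 2% galactose at pH 6.0; NS1-free yeast of the same strain were the positive control.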
Shiga toxin inh: blocks Shiga toxin action in Vero cells; 290,000 tested, 9.2% active; inhibition, % at 38.7 µM; Vero cells, Shiga toxin protein synthesis inhibition reporter; in the data active = inhibition mostly above about 28%, no sharp cut-off; inactive = mostly below about 43%; also: 0% is about no effect
Pf growth 96h: P. falciparum growth inhibition at 96 hours; AID 504834; Potency, µM (series often up to 28.7 µM), without a hit: top-dose activity change, negative = inhibition, most hits filed as inhibitors; 320,000 tested, 6.9% active; P. falciparum luciferase reporter growth, 96 h; also: potency is read from the fitted curve at half-maximal effect; % is scaled to controls: 0 for no effect and ±100 for the full control effect
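Infected RBCs, 2% Hct / 0.05% parasitemia final; luciferase-reporter P. falciparum; cpd 96 h, 37 C, 5% CO2; luciferase detection reagent; luminescence.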
Pf growth 48h: P. falciparum growth inhibition at 48 hours (one generation). P. falciparum luciferase growth in erythrocytes, 48 h. Potency, µM (series often up to 28.7 µM), inactives show at the highest dose activity change, negative = inhibition, usual class: inhibitors. 310,000 tested, 5.9% active. AID 504832; also: potency is read from the fitted curve at half-maximal effect; % is scaled to controls: 0 for no effect and ±100 for the full control effect
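A one-generation exposure of luciferase-tagged malaria parasites in RPMI 1640/Albumax erythrocyte culture, 37 C and 5% CO2. Inhibition is inferred from decreased luminescence after adding detection reagent.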
Starred values were filed as active, the others as inactive; ? = inconclusive; / = no result given; [ ] = remark or other dose. Unless noted, calls follow the shape of the dose curve; as a rule, active = well fitted curve in the direction sought with a large enough effect; inconclusive = small, poorly fitted or top-dose-only effect, or another doubt; inactive = no such curve, though single readings can be large; an effect the other way counts as inactive or inconclusive.

SMILES	CHX counter	Sm TGR inh	NS1 inh	Shiga toxin inh	Pf growth 96h	Pf growth 48h
COc1ccccc1NS(=O)(=O)c1cc(NC(=O)CNC(=O)c2ccccc2)ccc1C	3	-8%	-4%	12	-25%	11%
O=c1c2ccccc2nc(-c2ccc(-c3ccccc3)cc2)n1-c1ccncc1	26*	6%	-1%	21	?	?
Brc1ccc(-c2ccc(CNCc3ccccn3)o2)cc1	26*	40µM*	-2%	55	?	-32%
CCN1C(=O)/C(=C/c2cccs2)N(C)C1=S	0	1%	2%	10	1.7µM*	/
COc1ccc(C(C)=O)cc1CN1CCCCC1	-4	-4%	9%	2	-20%	-6%
COC(=O)c1cccc(-n2c(CCC(=O)O)ccc2-c2cccs2)c1	19*	3.5µM*	1%	49*	25%	-2%
COc1cccc(/C=C(\C#N)c2nc3ccc(C)cc3[nH]2)c1	/	4%	/	/	/	/
COCCCNc1nc2c(S(=O)(=O)c3ccc(C)c(C)c3)nnn2c2ccc(Cl)cc12	/	2%	/	/	/	/
COc1ccccc1CN(C)C(=O)c1cccc(S(=O)(=O)N2CCCC2)c1	/	3%	/	/	?	-25%
O=C(Nc1sc2c(c1-c1nc3ccccc3[nH]1)CCCC2)C1CCCC1	21*	-8%	12%	17	13µM*	12µM*
Clc1ccccc1C(Nc1ncccn1)Nc1ncccn1	/	/	-8%	/	/	/
CCCSc1nnc(N2C(=O)C(O)=C(C(=O)c3ccco3)C2c2ccccc2F)s1 (stereo not drawn)	10	7.1µM*	-3%	-3	11%	-1%
O=C(CN(C(=O)c1ccccc1Cl)N1C(=O)C2C3C=CC(C3)C2C1=O)c1cccs1 (stereo not drawn)	-3	1%	-13%	25	?	9%
CC(C)(C)S(=O)(=O)/C(C#N)=N/Nc1ccc(S(C)(=O)=O)cc1	1	4%	/	35	?	-17%
O=C(NCCCN1CCc2ccccc2C1)Nc1ccc(Cl)cc1	13	0%	-18%	-3	?	?
COCC(=O)Nc1nc2n(n1)C(c1ccc(Cl)cc1)CC(c1ccc(OC)cc1)N2 (stereo not drawn)	-2	25µM*	8%	-8	-94%	/
CCOc1cc2c(cc1OCC)-n1cccc1C(c1cccc(OCC)c1O)NC2 (stereo not drawn)	7	-3%	1%	8	-20%	15µM*
COc1ccc(-c2cc(CNS(=O)(=O)c3ccc(NC(C)=O)cc3)on2)cc1	-3	5%	-7%	11	?	-25%
N#Cc1ccc(N2CCCNCC2)nc1	-4	28µM*	6%	-4	-1%	3%
COc1ccc(-c2noc(N3CCC(C(=O)Nc4cccc(OC)c4)CC3)n2)cc1	11*	11%	-1%	25*	41%	?
BrC(/C=C\c1ccccc1)=N/Nc1nc(N2CCOCC2)nc(N2CCOCC2)n1	2	/	-6%	2	?	?
COc1ccc(C(NC(=O)/C=C/c2ccco2)c2ccc(OC)c(OC)c2)cc1OC	14	8.9µM*	4%	11	?	-1%
COc1ccc(NC(=O)c2scc(S(=O)(=O)C(C)C)c2N)cc1	35*	-6%	-2%	75*	244%	146%
Cc1ccc(/C=N\Nc2nc3ccc(Cl)cc3[nH]2)o1	41*	18%	-41%	119*	2.3µM*	2.6µM*
S=C(c1ccc(OCc2ccccc2)cc1)N1CCCC1	21*	10%	-16%	39*	-10%	35%
SMILES	CHX counter	Sm TGR inh	NS1 inh	Shiga toxin inh	Pf growth 96h	Pf growth 48h
COC(=O)C1=C(c2ccc(F)cc2OCc2ccccc2)C[C@@H]2CC[C@H]1N2C(=O)NCCOc1ccccc1	/	2%	/	/	?	5.9µM*
Cc1ccc(C)c(NC(=O)N2CCC(N3CCN(Cc4ccc(F)cc4)C(=O)C3=O)CC2)c1	/	-3%	/	/	/	/
CCCCNC(=O)N1CCN(Cc2ccc(F)cc2)CC1	8	/	5%	2	15%[5.75 µM]	40%
CCN1CCN(Cc2cc(OC)c(OC)cc2[N+](=O)[O-])CC1	-2	32µM*	5%	8	74%	58%
COc1ccc(C2=NN3C(C2)c2ccccc2OC32C(=O)N(C)c3ccccc32)cc1 (stereo not drawn)	62*	40µM*	1%	109*	-4%	?
Cc1ccc(S(=O)(=O)n2nc(OC(=O)c3c(F)cccc3Cl)cc2N)cc1	-6	5%	-6%	-8	?	17%
Cc1ccc(SCC(=O)NCCCc2ccccc2)cc1	4	-29%	-13%	-16	0%	14%
Cc1cccc(CNC(=O)c2cnc3sc(N4CCCCCC4)nn3c2=O)c1	/	19%	/	/	/	/
CCOc1ccccc1NC(=O)COC(=O)CC(NC(N)=O)c1ccc(Cl)cc1 (stereo not drawn)	-4	-6%	0%	-19	21%	4%
O=C(CN1C(=O)/C(=C/c2c(F)cccc2Cl)Oc2ccccc21)NCc1ccco1	39*	-3%	/	77*	58%	?
C=CCn1c(O)c(N=NC(=S)Nc2cccc(C)c2)c2ccccc21	5	8%	?	32	-23%	1.9µM*
Cc1cc(CN2CCC(n3nccc3NC(=O)c3ccccc3C)CC2)n[nH]1	-2	2%	2%	-4	?	10%
COC(=O)C1=C(c2ccc(OCc3ccccc3)cc2)C[C@@H]2CC[C@H]1N2C(=O)NC1CCN(Cc2ccccc2)CC1	/	4%	/	/	?	9.3µM*
CCc1cccc(NC(=O)CCS(=O)(=O)c2ccc(C)cc2)c1	/	-6%	/	/	/	/
CCC(=O)N1CCc2cc(Br)cc(S(=O)(=O)N3CCCCCC3)c21	1	-18%	-32%	11	?	2.9µM*
CCc1ccc2oc(C(=O)N(Cc3cccc(Cl)c3)Cc3ccco3)c(C)c2c1	/	4%	/	/	/	/
CC(C)c1onc(C(=O)NCc2cccs2)c1[N+](=O)[O-]	17	?	/	-5	-11%	-29%
CC(Sc1nnnn1C)C(=O)Nc1ccc2c(c1)OCCO2 (stereo not drawn)	29*	2%	/	115*	71%	78%
Cc1ccc(N(CC(=O)Nc2ccc(Br)c(C)c2)S(=O)(=O)c2cccs2)cc1	/	8%	/	/	/	/
O=C(COC(=O)c1cc(Br)ccc1O)Nc1ccc2c(c1)OCO2	/	-15%	/	/	-18%	?
CCCOc1ccc(N2CC(C(=O)Nc3cccc(Cl)c3Cl)CC2=O)cc1 (stereo not drawn)	/	0%	/	/	/	/
O=C(CC(Nc1ccc(Cl)cc1Cl)C(=O)O)c1ccccc1 (stereo not drawn)	65*	3.2µM*	-2%	155*	308%	242%
Cc1cccc(C)c1NC(=O)C1C2C=CC(C2)C1C(=O)O (stereo not drawn)	-1	-1%	9%	-6	-10%	17%
O=C1CC(N2CCCCC2)C(=O)N1c1ccccc1 (stereo not drawn)	1	32µM*	-40%	15	?	?
Cn1c(-c2ccc(S(=O)(=O)N3CCCC3)cc2)csc1=Nc1ccc(Cl)c(Cl)c1	/	8.9µM*	/	/	/	/
CCN(CC)S(=O)(=O)c1ccc(OC)c(NC(=O)c2cccc(C)c2[N+](=O)[O-])c1	-5	0%	/	24	-5%	-1%
Cc1ccc(/C=C/c2ccc3cccc(O)c3n2)s1	58*	-2%	-12%	95*	-51%	-26%
Cc1ccsc1C(=O)NNC(=O)C1CCCCC1C(=O)O (stereo not drawn)	31*	10%	8%	65*	107%	330%
COc1ccc(C2=NN(C(=O)CCC(=O)O)C(c3ccccc3OC)C2)cc1 (stereo not drawn)	-1	-1%	14%	2	?	?
O=[N+]([O-])c1ccc(NC2CCCC2)c2ccncc12	-5	-16%	-7%	-3	-13%	?

Assay outcomes: PubChem BioAssay, National Center for Advancing Translational Sciences (NCATS)
